Where “and” joins values, the source holds several entries; their conditions need not be identical. Equal values may be shown once. Inconclusive results are not listed. The source holds several records for some structures; these can differ, active in one and inactive in another. Calls of active or inactive are those of the source. Unless noted, calls follow the shape of the dose curve; as a rule, active = well fitted curve in the direction sought with a large enough effect in the repeat runs; inconclusive = weak or mixed curves; inactive = no such curve, though single readings can be large; an effect the other way counts as inactive or inconclusive.

In PubChem BioAssay (Tox21) one finds Potency and outcome data, which are given here for eight molecules.

The nature of test [1]: qHTS assay for small molecule agonists of the p53 signaling pathway (AID 651631; calls by dose curve; also: nearly all actives have a fitted effect of over 15% in size). In short, it runs like this: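 We treat p53RE-bla HCT-116 cells with compounds for 16 h at 37 °C, add LiveBLAzer B/G FRET substrate for 2 h at room temperature, and measure fluorescence intensity.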
The nature of test [2]: qHTS assay for small molecules that induce genotoxicity in human embryonic kidney cells expressing luciferase-tagged ATAD5 (AID 651632). Also: nearly all actives have a fitted effect of over 15% in size. In short, it runs like this: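 Luminescent reporter readout, HEK293T ATAD5-luc line: 16 hr drug exposure (37C, 5% CO2) followed by Amplite, 30 min RT.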
The nature of test [3]: qHTS assay for small molecule agonists of the p53 signaling pathway - cell viability (AID 651633; calls by dose curve;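 also: p53RE-bla HCT reporter cells with a stable beta-lactamase p53 reporter; series mostly up to about 83 µM; nearly all actives have a fitted effect of over 30% in size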). In short, it runs like this: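 p53RE-bla cells, seeded at 4,000 per well and rested 5 h at 37 C/5% CO2, received compounds in DMSO for 16 h at 37 C. CellTiter-Glo was then added, and luminescence was read after 30 min at room temperature to gauge cytotoxicity.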
Test [4] in a line: qHTS assay for small molecules that induce genotoxicity in human embryonic kidney cells expressing luciferase-tagged ATAD5 - cell viability (AID 651634; calls by dose curve; also: nearly all actives have a fitted effect of over 25% in size). In short, it runs like this:
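Viability read: CellTiter-Fluor fluorescence, 30 min at 37C. Cells: HEK293T, luciferase-tagged ATAD5. Exposure: 15.5 hr, 37C, 5% CO2, compound or DMSO vehicle.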

A short description of test [5]: qHTS assay for small molecule disruptors of the mitochondrial membrane potential - cell viability (AID 720634; calls by dose curve; also: nearly all actives have a fitted effect of over 20% in size; also: potency is read from the fitted curve at half-maximal effect). In short, it runs like this: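 HepG2, 1 hr compound, 37 C. ATP luminescence via CellTiter-Glo, 30 min RT, same well as m-MPI.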
A short description of test [6]: qHTS assay for small molecule disruptors of the mitochondrial membrane potential (AID 720635). Also: potency is read from the fitted curve at half-maximal effect. In short, it runs like this:
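HepG2 cells (2,000/well) attached overnight at 37C, then took compound for 1 hr at 37C, 5% CO2. Mito-MPS dye was added for 30 min; fluorescence was read at 490/535 nm (monomers) and 540/590 nm (aggregates).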

A short description of test [7]: qHTS assay to test for compound auto fluorescence at 590 nm (red) in HepG2 cells (AID 720674). In short, it runs like this: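 Rose Bengal sodium served as the red fluorophore standard. HepG2 monolayers (overnight attachment, MEM with 10% FBS) were exposed to test compounds for 1 hr at 37 C and read at Ex 540/Em 590 nm.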
The nature of test [8]: qHTS assay to test for compound auto fluorescence at 460 nm (blue) in HEK293 cells (AID 720678). In short, it runs like this: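 Triamterene serves as the blue fluorophore standard. Compound signal at 405/460 nm is read in HEK293 wells (2,000 cells, 10% dialyzed FBS) after overnight treatment at 37C.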
A short description of test [9]: qHTS assay to test for compound auto fluorescence at 590 nm (red) in HEK293 cells (AID 720679). In short, it runs like this:
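We plated HEK293 cells in 10% dialyzed FBS medium, let them adhere for 4-5 hr, then added 23 nL compound. Overnight at 37C and 5% CO2 preceded fluorescence measurement at 540/590nm.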

Test [10] can be described thus: qHTS assay to test for compound auto fluorescence at 535 nm (green) in HEK293 cells (AID 720680).
A short description of test [11]: qHTS assay to test for compound auto fluorescence at 460 nm (blue) in HEK293 cell free culture (AID 720681). In short, it runs like this: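 Test compounds were pinned into cell-free culture medium (DMEM with 10% FBS) and fluorescence was read directly at Ex/Em 405/460 nm. Signals were expressed as fluorescence equivalents of triamterene, with DMSO vehicle as control.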

The nature of test [12]: qHTS assay to test for compound auto fluorescence at 535 nm (green) in HEK293 cell free culture (AID 720682). In short, it runs like this:
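Green-channel intensity (Ex/Em 485/535 nm) was recorded from compound-treated wells containing only DMEM with 10% FBS. Fluorescein provided the equivalency standard.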

A short description of test [13]: qHTS assay to test for compound auto fluorescence at 590 nm (red) in HEK293 cell free culture (AID 720683). In short, it runs like this: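 Tox21 10K library compounds were pinned into cell-free DMEM with 10% FBS and fluorescence was read at excitation 540 nm. Activity is expressed as Rose Bengal sodium equivalency.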
Test [14] is described as follows: qHTS assay to test for compound auto fluorescence at 590 nm (red) in HepG2 cell free culture (AID 720684). In short, it runs like this: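 Red fluorescence (540 nm excitation, 590 nm emission) was measured after compound transfer into cell-free MEM supplemented with 10% FBS. Values are equivalencies against Rose Bengal sodium.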
Test [15] in a line: qHTS assay to test for compound auto fluorescence at 460 nm (blue) in HepG2 cell free culture (AID 720685). In short, it runs like this: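 Compound (23 nL) or DMSO pinned into cell-free MEM with 10% FBS; blue fluorescence read at 405/460 nm excitation/emission, expressed as auto-fluorescence equivalency to triamterene.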
The nature of test [16]: qHTS assay to test for compound auto fluorescence at 535 nm (green) in HepG2 cell free culture (AID 720686).
A short description of test [17]: qHTS assay to test for compound auto fluorescence at 460 nm (blue) in HepG2 cells (AID 720687). In short, it runs like this: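 Cells (2,000/well in MEM with 10% FBS) attached overnight at 37 C, then were exposed to compound or DMSO for 1 hr at 37 C, 5% CO2. Fluorescence read at Ex/Em 405/460 nm, expressed as triamterene-equivalent signal.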
The target of test [18] is Glucocorticoid receptor (Homo sapiens) (UniProt P04150). The test can be described thus: qHTS assay to identify small molecule antagonists of the glucocorticoid receptor (GR) signaling pathway (AID 720692; active = well fitted inhibition curve with a large enough effect in the signal ratio in the repeat runs, not every such curve was filed as active; the % refers to the signal ratio). In short, it runs like this:
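Inhibition of glucocorticoid signalling is measured in HeLa cells with a GRE-controlled beta-lactamase reporter; cells are co-treated with compound and 5 nM dexamethasone (final) for 18 h before FRET substrate readout.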

Test [19] can be described thus: qHTS assay to test for compound auto fluorescence at 535 nm (green) in HepG2 cells (AID 720675).
Test [20] concerns the target Glucocorticoid receptor (Homo sapiens) (UniProt P04150). The experiment in a line: qHTS assay to identify small molecule agonists of the glucocorticoid receptor (GR) signaling pathway (AID 720691; active = well fitted activation curve with a large enough effect in the signal ratio in the repeat runs, not every such curve was filed as active; the % refers to the signal ratio). In short, it runs like this: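 qHTS in GR-bla HeLa cells: 4 h settling at 37 C/5% CO2, 18 h compound incubation at 37 C, 2 h LiveBLAzer B/G FRET substrate at room temperature, fluorescence intensity measured.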

Glucocorticoid receptor (Homo sapiens), sequence (P04150 whole entry, looked up): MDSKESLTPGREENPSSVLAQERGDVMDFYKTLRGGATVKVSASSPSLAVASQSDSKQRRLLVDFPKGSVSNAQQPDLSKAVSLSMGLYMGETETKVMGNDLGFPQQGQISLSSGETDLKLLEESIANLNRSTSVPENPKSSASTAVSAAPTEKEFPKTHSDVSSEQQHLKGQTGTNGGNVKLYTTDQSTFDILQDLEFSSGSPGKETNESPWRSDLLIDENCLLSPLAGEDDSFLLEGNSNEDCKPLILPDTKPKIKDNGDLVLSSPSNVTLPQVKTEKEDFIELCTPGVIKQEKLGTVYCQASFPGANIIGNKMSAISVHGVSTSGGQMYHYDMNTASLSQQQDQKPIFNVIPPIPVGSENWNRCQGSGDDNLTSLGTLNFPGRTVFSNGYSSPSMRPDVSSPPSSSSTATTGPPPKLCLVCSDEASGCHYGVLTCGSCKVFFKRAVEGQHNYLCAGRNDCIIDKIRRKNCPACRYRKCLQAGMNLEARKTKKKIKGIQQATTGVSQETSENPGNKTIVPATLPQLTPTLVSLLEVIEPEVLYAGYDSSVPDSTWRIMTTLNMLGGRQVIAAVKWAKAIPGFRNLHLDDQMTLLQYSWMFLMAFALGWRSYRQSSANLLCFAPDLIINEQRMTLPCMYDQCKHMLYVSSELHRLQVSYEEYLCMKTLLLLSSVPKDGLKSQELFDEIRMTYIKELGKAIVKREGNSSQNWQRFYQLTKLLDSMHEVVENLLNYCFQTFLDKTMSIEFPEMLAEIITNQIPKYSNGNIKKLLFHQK

As for `CCOCCO`, the Potency result in test [1], in [2], in [3], in test [4], in [5] and in test [6] was “inactive” throughout. For the same molecule, in test [18], the Potency result is “inactive”. The molecule was called inactive in [7], in test [8], in test [9], in test [10], in test [11] and in [12]. In addition, the molecule was classed as inactive in test [13], in [14], in test [15], in [16] and in test [17].
With `C#C[C@]1(O)CC[C@H]2[C@@H]3CCC4=CC(=O)CC[C@@H]4[C@H]3CC[C@@]21CC`, the Potency result in test [1], in test [2], in test [3], in [4] and in [6] was “inactive” each time. The Potency result in test [5] was “inactive and 48.6 µM (active)”. Further, the molecule was classed as inactive in test [8], in test [9], in test [10], in [11], in test [12] and in test [13]. Further, the outcome in test [14], in [15], in test [16] and in test [17] was inactive.
Consider `CC1(C)O[C@@H]2[C@@H](CO[C@@]3(COS(N)(=O)=O)OC(C)(C)O[C@@H]23)O1`, for which the Potency entry in [1], in [2], in [3], in test [4], in [5] and in test [6] was “inactive” throughout. Besides, the call in test [8], in test [9], in [10], in [11], in test [12] and in test [13] was inactive. For the same molecule, the outcome in test [14], in [15], in test [16] and in [17] was inactive.
As for `C/C=C/c1ccc(O)c(OC)c1`, the Potency result in test [1], in test [2], in [3], in [4] and in test [5] was “inactive” each time. In addition, the Potency in [6] is 61.1 µM (active). Further, the outcome in [19], in test [8], in [9], in [10], in [11] and in test [12] was inactive. Further, the outcome in test [13], in test [14], in test [15], in test [16] and in [17] was inactive.
In the case of `COc1ccc(C(=O)c2ccccc2)c(O)c1`, the Potency result in test [1], in [2], in test [3], in test [4], in [5] and in test [6] was “inactive” throughout. The Potency result in [20] and in test [18] was “inactive” each time. In addition, the outcome in test [19], in test [8], in test [9], in test [10], in test [11] and in [12] was inactive. The result in test [13], in test [14], in test [15], in [16] and in [17] was inactive.
Take `CCOC(=O)C(C)(C)Oc1ccc(Cl)cc1`: the Potency result in test [1], in [2], in test [3], in [4], in test [5] and in test [6] was “inactive” in each case. In test [18], the Potency result was “inactive”. Further, the outcome in test [19], in [8], in [9], in test [10], in test [11] and in test [12] was inactive. Besides, the result in test [13], in test [14], in [15], in test [16] and in [17] was inactive.
Turning to `NC(=O)c1ccc([N+](=O)[O-])cc1Cl`, the Potency entry in test [1], in test [2], in test [3], in test [4], in [5] and in [6] was “inactive” throughout. In addition, the Potency result in [18] is “inactive”. Besides, the molecule was classed as inactive in [7], in test [8], in [9], in test [10], in test [11] and in test [12]. The molecule was called inactive in test [13], in test [14], in [15], in test [16] and in test [17].
`COC(=O)c1ccc(C=O)cc1`: the Potency result in test [1], in [2], in [3], in test [4], in [5] and in test [6] was “inactive” each time. For the same molecule, the Potency entry in test [18] was “inactive”. Further, the call in test [19], in test [8], in test [9], in test [10], in [11] and in test [12] was inactive. In addition, the outcome in test [13], in test [14], in [15], in [16] and in [17] was inactive.
